Screening results from PubChem BioAssay.
IL-1B inflam inh – inflammasome signaling inhibition, IL-1 beta readout. THP-1 LPS/ATP IL-1B secretion, AlphaLISA, 16 h; hits give low values. activity change, % at 57.5 µM. hit rate 4.7% among 360,000; in the data active = activity change below about -50%; inconclusive = mostly about -30% to -49%
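Secreted IL-1B measured by AlphaLISA bead assay after 16 h compound exposure of THP-1 cells; compounds (final up to 57.5 uM) added 1 h before LPS (250 ng/mL) and ATP (1.25 mM) stimulation; lower signal means less secretion.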
DT40 TDP1 no CPT – qHTS for Inhibitors of human tyrosyl-DNA phosphodiesterase 1 (TDP1): qHTS in cells in absence of CPT. Potency, µM (titrated, usually from 46.2 µM), actives largely listed as inhibitors. DT40 Tdp1-/- hTDP1 cells, no CPT, ATP luminescence, 48 h. hit rate 15% among 420,000; note: nearly all actives have a fitted effect of over 55% in size
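Camptothecin absent (DMSO only). Human TDP1-complemented DT40 knockout cells, 400 cells/well, 37 °C for minimum 48 hr; ATP measured via CellTiter-Glo, 30 min dark incubation, luminescence.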
HT1080 IDH1KD tx – toxicity to HT-1080 IDH1 knockdown cells (counter line); Potency, µM (doses to about 46.1 µM), usual class: cytotoxic; HT-1080 IDH1 knockdown viability, ATP luminescence, 48 h; hit rate 2% among 360,000
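HT-1080-IDH1KD cells (IDH1 knocked down), 750/well in RPMI with 5% FBS, treated with compound 48 h at 37 degrees C. Viability by CellTiter-Glo luminescence, normalised to DMSO and no-cell wells; concentration-response curves classed.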
HT1080NT lethal – kills 2HG-producing HT-1080-NT fibrosarcoma cells; Potency, µM (titrated, usually from 46.1 µM), actives largely listed as cytotoxic; AID 686970; HT-1080-NT fibrosarcoma viability, CellTiter-Glo ATP luminescence, 48 h; hit rate 1.6% among 360,000;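 note: NT is the 2HG producing partner of a matched IDH1 knockdown line; nearly all actives have a fitted effect of over 55% in size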
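Toxicity toward the 2HG-producing NT line was scored as %Activity, normalised to DMSO and no-cell wells, from CellTiter-Glo luminescence after 48 hours' treatment.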
DT40 TDP1 CPT – growth inhibition of DT40 Tdp1-/-;hTDP1 cells with camptothecin (screen for TDP1 inhibitors); chicken DT40 Tdp1-/-;hTDP1 cells + 20 nM CPT, ATP luminescence, 48 h; Potency, µM (titrated, usually from 46.2 µM), most hits filed as inhibitors; hit rate 12% among 420,000; note: nearly all actives have a fitted effect of over 55% in size
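Chicken DT40 Tdp1-/- cells complemented with human TDP1, 400 cells/well, exposed to compounds plus 20 nM camptothecin for at least 48 h at 37 C; viability read as ATP content by CellTiter-Glo luminescence.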
Hits are given with their value; 0 = inactive; ? = inconclusive; - = no result given; [ ] = dose if it differs, or a comment. Only some compounds are listed: those with a hit (about 19% of all), similar ones and a draw of the others. Unless noted, calls come from the whole dose curve; as a rule, active = well fitted curve in the direction sought with a large enough effect; inconclusive = small, poorly fitted or top-dose-only effect, or another doubt; inactive = no such curve, though single readings can be large; an effect the other way counts as inactive or inconclusive.

SMILES	IL-1B inflam inh	DT40 TDP1 no CPT	HT1080 IDH1KD tx	HT1080NT lethal	DT40 TDP1 CPT
CCN(Cc1ccncc1)Cc1nc(Cc2ccccc2Cl)no1	0	13µM	0	?	?
Cc1cccc(C)c1NC(=O)c1c[nH]c2ccccc12	0	26µM	0	0	18µM
O=C(NCCc1cccnc1)c1cnn(-c2ncc3c(n2)-c2ccccc2CC3)c1C1CC1	-	?	-	-	0[9.04 µM]
Cc1cc(C)c(/C=C/c2onc(C)c2S(=O)(=O)N2CCC(C(=O)NCC(C)c3ccccc3)CC2)c(C)c1 (stereo unspecified)	-	15µM	-	-	23µM
Cc1nc2scc(C)n2c(=O)c1S(=O)(=O)Nc1cccc(O)c1	-	0	-	-	0
COc1cc(NC(=O)Cn2c(=O)nc(-c3ccccc3F)c3cc(Cl)ccc32)cc(OC)c1	-	10.3µM	-	-	14.6µM
COc1ccc(-c2csc(C(C)(O)c3cccc(OC)c3)n2)cc1 (stereo unspecified)	0	?	?	0	16µM
Cc1ccc(S(=O)(=O)NC(=O)c2cccc(N(C)C)c2)cc1	0	0	0	0	0
COC(=O)c1cc2oc3ccccc3c2n1Cc1nc(-c2cccc(C)c2)oc1C	-	0	-	-	0
O=C(Cn1ncn2c(cc3ccccc32)c1=O)NCCCc1ccccc1	0	0	0	0	0
COc1ccc(S(=O)(=O)NCc2cccnc2)cc1	0	0	0	0	0
COc1ccc(-c2cc3nc(C)c(CCC(=O)Nc4ccccc4C(C)=O)c(C)n3n2)c(OC)c1	-	0	-	-	0
O=C(NCc1cccnc1)c1ccc(NS(=O)(=O)c2ccc(F)cc2)cc1	0	0	0	0	0
CNc1nc(NCCOc2ccccc2)c2sccc2n1	0	21µM	?	0	18µM
CCN(CC(=O)Nc1cc(Cl)ccc1C)C(=O)CCc1nc2ccccc2c(=O)[nH]1	0	?	0	0	?
CCN1CCCC1CN(Cc1cc2cc(C)ccc2[nH]c1=O)C(=O)Nc1ccccc1OC (stereo unspecified)	0	21µM	0	0	?
Cc1cc(C)nc(-c2cccc3c2OC(CNC(=O)C2CCOC2)C3)n1 (stereo unspecified)	-	0	-	-	0
CN(C)CCCN(C(=O)c1ccc(S(=O)(=O)N(C)C2CCCCC2)cc1)c1nc2ccc(F)cc2s1	-98	?	?	?	16µM
O=[N+]([O-])c1ccc2nc(CN3CCCCC3)[nH]c2c1	0	0	0	0	0
CCN1CCN(C(=O)C2CCN(c3nnc(-n4c(C)ccc4C)s3)CC2)CC1	0	0	0	0	?
CN(C)S(=O)(=O)c1ccc(NC(=O)CN2CCN(C(c3ccccc3)c3ccccc3)CC2)cc1	0	21µM	0	0	?
COc1ccc(C2=NS(=O)(=O)N(C)C(C(=O)NCc3cccs3)=C2)cc1OC	0	?	0	0	15µM
CC1CCCCC1NC(=O)COC(=O)c1c2c(nc3ccccc13)/C(=C\c1ccco1)CC2 (stereo unspecified)	?	23.1µM	0	0	29.1µM
CN(N=O)C(=O)N[C@H]1C(O)OC(CO)[C@@H](O)[C@H]1O (stereo partly specified)	-	0	-	-	0
O=[N+]([O-])c1ccc(/C=C/c2ccncc2)cc1	?	13µM	0	0	?
COCCNC(=O)/C(C#N)=C/c1cccc(/C=C(\C#N)C(=O)NCCOC)c1	-99	12µM	?	?	5.8µM
O=C(CCc1ccccc1)Nc1ccccc1F	0	0	0	0	0
O=C1C[C@H]2C=CCc3cccc(c32)CN1Cc1ccc(Br)cc1	-	11µM	-	-	?
CN1C(C(=O)c2ccccc2)=C(N)c2ccccc2S1(=O)=O	0	0	0	0	0
CN(C)c1ccc(NC(=O)CC(NCc2cccnc2)C(=O)O)cc1 (stereo unspecified)	-	0	-	-	0
